Data from PubChem BioAssay AID372 (MTDP, 2006).
Values joined by “and” are separate entries in the source; they are usually repeats but may differ in a detail not shown here. Identical values can stand only once. Among all 100,000 compounds or so, about 770 (0.77%) were called active. The sample as a whole holds a higher share of actives than the screen did. Values without a mark were called inactive. No stated cut-off is given here; in the data, active means inhibition above about 50%; inactive means the rest.

The compounds below were run against Gag-Pol polyprotein (Human immunodeficiency virus type 1 group M subtype B (isolate HXB2)) (UniProt P04585) (assay: RNase H inhibition, HIV 1 Gag Pol polyprotein, FRET biochemical assay, screening (AID 372)). Details: HIV-1 RT RNase H, FRET RNA/DNA substrate fluorescence; at 10 µM; stronger effect = higher value.
With Cc1c(-c2ccc(C=C3C(=O)NC(=O)NC3=O)o2)ccc([N+](=O)[O-])c1C the inhibition was 18%. In the case of O=Cc1cn(Cc2c(Cl)cccc2Cl)c2ccccc12, the inhibition was 34%. Cc1ccccc1-n1c(/C=C/c2ccc(Br)cc2)nc2ccccc2c1=O gave an inhibition of 3%. For O=[N+]([O-])c1ccccc1CNCCc1ccc(F)cc1, the inhibition was 1%. With COc1ccc(Br)cc1CN1CCN(C(=O)COc2ccc3ccccc3c2)CC1 the inhibition was 42%. Cc1c(-c2ccc(C=C3C(=O)NC(=S)NC3=O)o2)ccc([N+](=O)[O-])c1C gave an inhibition of 43%. Compound C=CCN1C(=O)NC(=O)C(=Cc2cccn2C)C1=O has an inhibition of 0%. Cc1ccc(-n2c(C)cc(/C=C3/C(=O)NC(=O)N(Cc4ccco4)C3=O)c2C)cc1 gave an inhibition of 16%. C/C(=C\c1ccc(Cl)cc1Cl)[N+](=O)[O-] was tested, and the inhibition was 51% (active). In the case of COc1ccc(O)c(CN2CCN(c3ccccc3OC)CC2)c1, the inhibition was 3%. In the case of O=C1NC(=S)NC(=O)C1=Cc1ccc(-c2ccc(C(=O)O)cc2)o1, the inhibition was 14%. Compound Cc1cc(C)cc(N2C(=O)NC(=O)/C(=C\c3cccn3-c3ccccc3)C2=O)c1 has an inhibition of 28%. In the case of Cc1cc(C=C2C(=O)NC(=O)NC2=O)c(C)n1-c1ccc(Br)cc1, the inhibition was 9%. Work on O=C1NC(=O)N(Cc2ccccc2)C(=O)/C1=C/c1ccc(O)c(O)c1 yielded an inhibition of 11%. CN1C(=O)C(Cc2c[nH]c3ccccc23)C(=O)N(C)C1=O gave an inhibition of 0%. O=C1NC(=S)NC(=O)C1=Cc1ccc(-c2ccc([N+](=O)[O-])cc2Br)o1 was tested, and the inhibition was 56% (active). For Cc1ccccc1N1CCN(Cc2ccc(Cl)cc2Cl)CC1, the inhibition was 2%. Compound O=C(c1cccs1)C1CN2CCC1CC2 (centres undefined) has an inhibition of 0%. With Cc1cc(-c2ccc(C=C3C(=O)NC(=O)NC3=O)o2)ccc1[N+](=O)[O-] the inhibition was 67% (active). Compound C=CCOC(=O)C1=C(C)OC(N)=C(C(=O)OCC)C12C(=O)Nc1ccccc12 (centres undefined) has an inhibition of 2%. O=C1NC(=O)C(=Cc2ccc(N3CCOCC3)c([N+](=O)[O-])c2)C(=O)N1 gave an inhibition of 0%. CC(C)OC(=O)N1CCN(/C(N)=N/[N+](=O)[O-])CC1 was tested, and the inhibition was 7%. For O=C(COc1ccc2ccccc2c1)N1CCN(Cc2ccc3c(c2)OCO3)CC1, the inhibition was 17%. In the case of CCOc1ccc(N2C(=O)CC(=O)NC2=S)cc1, the inhibition was 11%. COc1ccc(Br)cc1CN1CCN(C(=O)COc2ccc(Cl)cc2)CC1 was tested, and the inhibition was 52% (active). In the case of N/C(=N\[N+](=O)[O-])N/N=C\c1ccc(-c2ccc([N+](=O)[O-])cc2)o1, the inhibition was 28%. Work on CSc1ccc(CN2CCN(c3ccccc3C)CC2)cc1 yielded an inhibition of 7%. Work on Cc1ccccc1CN1CCN(C(=O)COc2ccc3ccccc3c2)CC1 yielded an inhibition of 42%. COc1ccc(C2c3c(c4ccccc4oc3=O)Oc3c2c(=O)oc2ccccc32)cc1Cn1nc(C)c([N+](=O)[O-])c1C gave an inhibition of 16%. For O=[N+]([O-])c1ccc(N2CCCC2)c(F)c1Br, the inhibition was 34%. In the case of N/C(=N\[N+](=O)[O-])N/N=C\c1ccc(-c2ccc(Cl)c([N+](=O)[O-])c2)o1, the inhibition was 56% (active). COc1ccc(/C=C2/C(=O)N(c3ccccc3)C(=S)N(c3ccccc3OC)C2=O)c(OC)c1 showed an inhibition of 5%. For O=C(COc1ccc2ccccc2c1)N1CCN(Cc2ccccc2C(F)(F)F)CC1, the inhibition was 51% (active). For Cc1ccc(OCCn2cc(/C=C3/C(=O)NC(=O)N(Cc4ccco4)C3=O)c3ccccc32)cc1, the inhibition was 52% (active). Cc1cccc(-n2c(/C=C3\C(=O)Nc4ccccc43)nc3ccc(I)cc3c2=O)c1 was tested, and the inhibition was 15%. CCc1ccc(CN2CCN(C(=O)COc3ccc4ccccc4c3)CC2)cc1 showed an inhibition of 19%. With CCN1C(=O)/C(=C/c2cccn2C)C(=O)NC1=S the inhibition was 51% (active). Compound CC12CCC3C(CC=C4CC(O)CCC43C)C1C/C(=C\c1ccc(F)cc1)C2=O (centres undefined) has an inhibition of 11%. Oc1c(I)cc(I)cc1CN1CCN(c2ccccc2F)CC1 gave an inhibition of 8%. With O=C1NC(=S)N(c2cccc(Br)c2)C(=O)/C1=C/c1ccco1 the inhibition was 98% (active). For O=C(COc1ccc2ccccc2c1)N1CCN(Cc2ccccc2[N+](=O)[O-])CC1, the inhibition was 50% (active). With C=CCN1C(=O)NC(=O)/C(=C/c2ccc(O)c(O)c2)C1=O the inhibition was 60% (active). With CC12CCC3C(CC=C4CC(O)CCC43C)C1C/C(=C\c1ccc([N+](=O)[O-])cc1)C2=O (centres undefined) the inhibition was 55% (active). For CCN(CC)C(=O)c1ccc(NC(C)=O)cc1, the inhibition was 9%. For Cc1cc(OCc2ccc(Cl)cc2)c2c3c(c(=O)oc2c1)CCC3, the inhibition was 3%. With O=C1NC(=O)N(c2cccc(Br)c2)C(=O)/C1=C/c1ccco1 the inhibition was 19%. With Cc1ccc(-c2ccc(C=C3C(=O)NC(=S)NC3=O)o2)c(Br)c1 the inhibition was 36%. CN1C(=O)NC(=O)/C(=C/c2ccc(-c3cccc([N+](=O)[O-])c3)o2)C1=O gave an inhibition of 14%. For Cc1ccc(C2c3c(c4ccccc4oc3=O)Oc3c2c(=O)oc2ccccc32)cc1, the inhibition was 11%. With CN1C(=O)/C(=C\c2cn(Cc3ccccc3)c3ccccc23)C(=O)NC1=S the inhibition was 15%. FC(F)(F)c1ccc(CN2CCN(c3cccc(Cl)c3)CC2)cc1 was tested, and the inhibition was 12%. For COc1ccc(C=C(C#N)C#N)cc1C, the inhibition was 44%. With Cc1ccc(C)c(COc2cc(C)cc3oc(=O)c4c(c23)CCC4)c1 the inhibition was 0%. O=C1NC(=O)N(Cc2ccco2)C(=O)/C1=C\c1ccc(-c2cccc([N+](=O)[O-])c2)o1 was tested, and the inhibition was 57% (active). O=C1NC(=O)C(=Cc2ccccc2F)C(=O)N1 was tested, and the inhibition was 3%. Compound N#CC(C#N)=Cc1ccc(C(F)(F)F)cc1 has an inhibition of 1%. For O=C(O)c1cn(Cc2ccccc2)c2ccccc12, the inhibition was 8%. With O=C1NC(=S)NC(=O)C1=Cc1ccc(-c2cc(Cl)ccc2Cl)o1 the inhibition was 0%. O=C(COc1ccc2ccccc2c1)N1CCN(Cc2ccc([N+](=O)[O-])cc2)CC1 showed an inhibition of 13%. Compound Cc1cc(-c2ccc(C=C3C(=O)NC(=S)NC3=O)o2)c(C)c([N+](=O)[O-])c1 has an inhibition of 27%. For C=CCN1C(=O)/C(=C\c2ccc(-c3cccc(Cl)c3Cl)o2)C(=O)NC1=S, the inhibition was 55% (active). Compound C=CCN1C(=O)NC(=O)/C(=C/c2ccc(-c3cc([N+](=O)[O-])ccc3Cl)o2)C1=O has an inhibition of 22%. COc1cc(C)c(C=C(C#N)C#N)cc1C was tested, and the inhibition was 50% (active). Compound O=C1NC(=S)NC(=O)C1=Cc1ccccc1OS(=O)(=O)c1ccc2ccccc2c1 has an inhibition of 21%. Cc1cccc(-n2c(/C=C/c3ccco3)nc3ccccc3c2=O)c1 was tested, and the inhibition was 4%. COc1ccc(CN2CCN(Cc3cccc(OC)c3)CC2)cc1 showed an inhibition of 7%. For C=CCN1C(=O)NC(=O)/C(=C\c2ccc(O)c(OC)c2)C1=O, the inhibition was 0%. O=C(COc1ccccc1)Nc1ccc(Cl)cc1C(=O)c1ccccc1 gave an inhibition of 37%. With COc1ccc(CN2CCN(CCO)CC2)c(OC)c1 the inhibition was 9%. COc1cccc(C=C2C(=O)NC(=S)NC2=O)c1 showed an inhibition of 7%. CN1C(=O)NC(=O)/C(=C/c2ccc(-c3ccc([N+](=O)[O-])cc3Br)o2)C1=O gave an inhibition of 26%. With O=C1NC(=S)NC(=O)C1=Cc1ccc(OCc2ccc(Br)cc2)cc1 the inhibition was 59% (active). With N#CC(C#N)=Cc1ccc(Cl)cc1Cl the inhibition was 3%. For O=C1NC(=S)NC(=O)C1=Cc1ccc(-c2ccc(Cl)c(Cl)c2)o1, the inhibition was 0%. With O=c1c2ccccc2nc(-c2ccccn2)n1-c1ccc(Cl)cc1 the inhibition was 4%. In the case of CN1C(=O)C(=Cc2ccc(N3CCCCCC3)o2)C(=O)N(C)C1=S, the inhibition was 26%. Compound Cc1ccc(-c2nn(-c3ccccc3)cc2C=C2C(=O)NC(=S)NC2=O)o1 has an inhibition of 21%. O=C1NC(=S)NC(=O)C1=Cc1ccc(-c2ccc(C(=O)O)c(Cl)c2)o1 gave an inhibition of 17%. O=C1NC(=S)NC(=O)C1=Cc1ccc(OCc2cccc(C(=O)O)c2)cc1 showed an inhibition of 5%. O=C(COc1ccc([N+](=O)[O-])cc1)Nc1ccc(Br)cc1C(=O)c1ccccc1 was tested, and the inhibition was 49%. CC(=O)OC1CCC2(C)C(=CCC3C4C/C(=C\c5ccc([N+](=O)[O-])cc5)C(=O)C4(C)CCC32)C1 (centres undefined) showed an inhibition of 9%. With O=C1NC(=S)NC(=O)C1=Cc1cccc(OS(=O)(=O)c2ccc3ccccc3c2)c1 the inhibition was 53% (active). In the case of O=C1NC(=O)C(=Cc2cn(-c3ccccc3)nc2-c2ccc(F)cc2)C(=O)N1, the inhibition was 53% (active). For O=c1c2ccccc2nc(-c2ccc(Cl)cc2Cl)n1-c1nccs1, the inhibition was 6%. In the case of COc1ccc(Br)cc1CN1CCN(C(=O)COc2ccccc2)CC1, the inhibition was 42%. Compound O=C(COc1ccc2ccccc2c1)N1CCN(Cc2ccc(F)cc2)CC1 has an inhibition of 0%. Work on CN1C(=O)C(=Cc2ccc(-c3cccc([N+](=O)[O-])c3)o2)C(=O)N(C)C1=S yielded an inhibition of 21%. For Cn1cccc1/C=C1/C(=O)NC(=S)N(c2ccc(Cl)cc2)C1=O, the inhibition was 41%. With CCOc1cccc(=[O+]CC)c2c(C)oc(C)c12 the inhibition was 2% and 12%. With O=C1NC(=S)N(c2cccc(Cl)c2Cl)C(=O)/C1=C/c1ccc(-c2ccc(C(=O)O)cc2)o1 the inhibition was 12%. Work on CSc1ccc(C2C(C#N)=C(N)Oc3c2c(=O)oc2ccccc32)cc1 (centres undefined) yielded an inhibition of 7%. In the case of Cc1ccc(-c2ccc(C=C3C(=O)NC(=S)NC3=O)o2)cc1[N+](=O)[O-], the inhibition was 62% (active). Compound N/C(=N\[N+](=O)[O-])N/N=C/c1ccc(-c2ccc(Cl)cc2)o1 has an inhibition of 6%. Compound O=C1NC(=O)N(Cc2ccco2)C(=O)/C1=C\c1cn(Cc2ccccc2)c2ccccc12 has an inhibition of 23%.
